# Measured values from PubChem BioAssay (NCI).
# Compounds without any hit were thinned out: in the full panel of roughly 83,000, 20% have a hit.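 Each cell line was grown in a 96-well plate and treated with one concentration of compound for 48 hours. Values below 10 were considered active.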 The source made the active and inactive calls. *1 amine or outer side, *2 acyl side, *3 side chain or, on linkers, in order; H or OH if unused. Where a SMILES comes first, the peptide text is derived from it. Bridges are numbered along the chain shown (N, C = ends). Roman numbers before positions name the chains, in order. [ ]: non-standard residue; d: D form. ξ: configuration not given here. Actinocin(1to9) = Cc1c2oc3c(C)ccc(C(=O)[*:2])c3nc-2c(C(=O)[*:1])c(N)c1=O; NMeV = CN[CH](C(=O)O)C(C)C; ξD = NC(CC(=O)O)C(=O)O; Sar = CNCC(=O)O
# Test system: NCI-H460 lung
# Assay: NCI-60 one-dose screen, 48 h (100 = growth as untreated, 0 = no growth, -100 = all killed)
# Conditions: 10 µM unless noted
row,SMILES,growth
1,"CCC(C)C1NC(=O)C(NC(=O)c2c3nc4c(C(=O)NC5C(=O)NC(C(C)CC)C(=O)N6CCCC6C(=O)N(C)CC(=O)N(C)C(C(C)C)C(=O)OC5C)ccc(C)c4oc-3c(C)c(=O)c2N)C(C)OC(=O)C(C(C)C)N(C)C(=O)CN(C)C(=O)C2CCCN2C1=O (configuration not stated) (I: TIP[Sar][NMeV] / II: TIP[Sar][NMeV]; ester I:1-I:C, II:1-II:C; linker I:N-II:N via Actinocin(1to9); configuration not given here)",-19.6% (active)
2,O=C(c1ccccc1)N(CCCl)C(=O)N(CCCl)C(=O)c1ccccc1,108% (inactive)
3,OC(CSc1ccccc1)CN1CCN(c2ccc(Cl)cc2)CC1 (configuration not stated),109% (inactive)
4,CCCOS(=O)(=O)c1ccccc1,106% (inactive)
5,O=C(c1ccccc1)C(Br)[N+](=O)[O-] (configuration not stated),101% (inactive)
6,CCCCCCCCC(=O)OCCCC(CCC(CCC1CCCO1)OC(=O)CCCCCCCC)OC(=O)CCCCCCCC (configuration not stated),111% (inactive)
7,O=C(CCl)N(c1ccccc1)c1ccccc1,111% (inactive)
8,NC(=S)N/N=C/c1ncccc1O,8.78% (active)
9,COc1c(C)c2c(c(O)c1C/C=C(\C)CCC(=O)O)C(=O)OC2,9.24% (active)
10,CC1=CC(=O)C=CC1(C)C(Cl)(Cl)Cl (configuration not stated),104% (inactive)
11,O=C1c2ccccc2C(=O)c2c(O)c(Cl)cc(O)c21,100% (inactive)
12,Cc1oc2c(C)c3oc(=O)cc(C)c3cc2c1CCl,91.8% (inactive)
13,Oc1c(C(Nc2ccccc2)c2ccccc2)ccc2cccnc12 (configuration not stated),20.7% (inactive)
14,O=C(/C=C/C(Cl)(Cl)Cl)Nc1ccc(Cl)cc1,115% (inactive)
15,N#CC(=C1SCS1)[N+](=O)[O-],-6.65% (active)
16,Cc1cc(N/N=C/c2ccccn2)nc2ccccc12,3.05% (active)
17,CCCCCCN(CCCCCC)CCCNc1nccc2ccccc12,3.2% (active)
18,COC(=O)[C@]1(C)CCC[C@]2(C)c3ccc(C(C)C)cc3C(=O)[C@@H](Br)[C@@H]12,106% (inactive)
19,CCOC(=O)NC(/C=C/c1ccccc1)NC(=O)OCC,108% (inactive)

row,SMILES,growth
1,NCC(=O)NC(CC(=O)O)C(=O)O (configuration not stated) (H-Gly-[ξD]-OH),110% (inactive)
2,Nc1nc2ncc(CNc3ccc(C(=O)NC(CCC(=O)NC(CCC(=O)NC(CCC(=O)NC(CCC(=O)NC(CCC(=O)O)C(=O)O)C(=O)O)C(=O)O)C(=O)O)C(=O)O)cc3)nc2c(=O)[nH]1 (configuration not stated),120% (inactive)
3,O=C(Cc1nc2cc(Cl)c(Cl)cc2nc1CC(=O)c1ccccc1)c1ccccc1,73.4% (inactive)
4,Cn1c(-c2ccccc2)c(/C=C/C2=[N+](C)c3ccccc3C2(C)C)c2ccccc21,2.46% (active)
5,NC(=Nc1nc(-c2ccccn2)cc2ccccc12)c1ccccn1,1.13% (active)
6,CC(C)(C)c1ccc(O)c(-c2ccccc2)c1,112% (inactive)
7,CCOC(=O)C1=NN(c2ccccc2)C(=O)/C1=C\N1C(=O)/C(=C/c2cccc(O)c2)SC1=S,103% (inactive)
8,CCN(CC)CCNc1ccc([N+](=O)[O-])c2sc3ccccc3c(=O)c12,3.12% (active)
9,NCCCN(CCCN)CCCNCc1c2ccccc2c(CNCCCN(CCCN)CCCN)c2ccccc12,93.9% (inactive)
10,CCOC(=O)/C(=C\c1ccc2ccccc2c1)P(=O)(OCC)OCC,20% (inactive)
11,Cc1cc2nc(CC(=O)c3ccncc3)c(=O)[nH]c2cc1C,95.2% (inactive)
12,Oc1c(Cl)cc(Cl)cc1C=NCC1CCC(CN=Cc2cc(Cl)cc(Cl)c2O)CC1 (configuration not stated),108% (inactive)
13,CN1CCC(CN2c3ccccc3Sc3ccccc32)C1 (configuration not stated),101% (inactive)
14,CC1(C)OC2C(COC(c3ccccc3)(c3ccccc3)c3ccccc3)OC(c3c[nH]c4c(N)ncnc34)C2O1 (configuration not stated),41.1% (inactive)
15,O=[N+]([O-])c1ccc(Oc2ccccc2Cl)c([N+](=O)[O-])c1,105% (inactive)
16,Cc1cc(Br)c2nsnc2c1[N+](=O)[O-],2% (active)
17,Cc1cccc2c(N)c3ccccc3nc12,-17.4% (active)
18,O=C(/C(Cl)=N/O)c1ccc(-c2ccccc2)cc1,107% (inactive)
